Results reported in PubChem BioAssay AID624449 (Southern Research Specialized Biocontainment Screening …, 2012).
Results with a measured potency or affinity are listed apart. Activity calls are given as the source filed them. No rule for the calls is given here.

Assay: VEEV TC-83 cytopathic effect inhibition, confirmation, cell-based, TC-83 strain, set 6 (AID 624449)
Conditions: VEEV TC-83 infected cells; series mostly up to 25 µM

SMILES | outcome
CCN1CCN(Cc2nc3ccc(C(=O)O)cc3c(=O)n2-c2ccccc2)CC1 | inactive
CCN1CCN(Cc2nc3ccc([N+](=O)[O-])cc3c(=O)n2C)CC1 | inactive
COc1ccccc1-n1c(CN2CCNCC2)nc2ccc([N+](=O)[O-])cc2c1=O | inactive
